# RGS4-Gao reg – human RGS4-Galphao interaction regulation; binding response (% of control), % at 10 µM; Multiplexed bead flow cytometry, RGS4-Galphao binding; actives lie on both sides; 220,000 compounds, 0.33% hits; in the data active means binding response below about 49% or above about 150%; inactive means in between;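 further: fluorescent Galphao activated with aluminum fluoride binding bead-coupled RGS4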
# Target sequence (P09471 whole entry, looked up): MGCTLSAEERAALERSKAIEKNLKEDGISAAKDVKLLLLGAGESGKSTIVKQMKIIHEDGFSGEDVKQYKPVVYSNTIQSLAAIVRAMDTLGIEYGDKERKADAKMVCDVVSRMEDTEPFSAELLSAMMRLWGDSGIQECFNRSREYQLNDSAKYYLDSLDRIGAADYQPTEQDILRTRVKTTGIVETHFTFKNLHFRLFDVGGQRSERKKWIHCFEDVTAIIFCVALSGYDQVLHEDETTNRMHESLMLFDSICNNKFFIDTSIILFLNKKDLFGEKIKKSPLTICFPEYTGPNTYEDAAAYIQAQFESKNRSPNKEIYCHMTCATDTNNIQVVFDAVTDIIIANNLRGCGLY
# Avidin fluor – avidin bead compound fluorescence profile. Avidin beads, compound fluorescence 488/530 nm, flow cytometry; active compounds read high. fluorescence (KMESF) at 10 µM. AID 1775. 220,000 compounds, 0.38% hits; in the data active means fluorescence above about 47
# RGS8-Gao reg – modulates binding of RGS8 to human Galphao | P09471 | AID 1423 | response (percent of control binding), % at 10 µM | multiplexed bead flow cytometry; actives lie on both sides | 220,000 compounds, 0.34% hits; in the data active means response below about 60% or above about 140%; inactive means in between;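 further: Galphao activated as the GDP aluminium fluoride complex binding bead-coupled RGS8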
# RGS7-Gao reg – human RGS7-Galphao interaction regulation; binding response (% of control), % at 10 µM; 220,000 compounds, 0.35% hits; P09471; Multiplexed bead flow cytometry, RGS7-Galphao binding; actives lie on both sides; in the data active means binding response below about 49% or above about 150%; inconclusive means no clear call, values can overlap the other calls; inactive means in between;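 further: fluorescent Galphao held in activated GDP-AlF4 state binding bead-coupled RGS7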
# RGS16-Gao HTS – modulates binding between human RGS16 and Galphao | O15492+P09471 | bead-based flow cytometry RGS16-Galphao binding, fluorescence; actives lie on both sides | binding response (% of control), % at 10 µM | 220,000 compounds, 0.38% hits | AID 1441; call rule not given here;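 further: Galphao activated by GDP with aluminum fluoride before binding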
# Target sequence (O15492 whole entry, looked up): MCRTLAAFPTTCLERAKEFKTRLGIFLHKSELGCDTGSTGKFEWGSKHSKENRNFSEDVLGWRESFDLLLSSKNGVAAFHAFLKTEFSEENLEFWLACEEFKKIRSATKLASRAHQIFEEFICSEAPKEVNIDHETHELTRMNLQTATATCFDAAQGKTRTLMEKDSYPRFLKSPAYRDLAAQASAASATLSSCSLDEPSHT
# Target sequence (P09471 whole entry, looked up): as the sequence (P09471 whole entry, looked up) above
# GSH bead fluor – GSH bead compound fluorescence profile; fluorescence (KMESF) at 10 µM; GSH beads flow cytometry, compound fluorescence 488/530 nm; active compounds read high; 190,000 compounds, 0.25% hits; AID 1776; in the data active means fluorescence above about 89;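 further: glutathione beads carrying GST-tagged Bcl family fusion proteins plus one bare bead set; values are compound well signal with DMSO vehicle wells as background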
# * marks the source's active call; other numbers are inactive results; i = inactive; u = inconclusive; x = not tested or not shown; + = active, no number; [ ] = remark or other dose. Sampled rows, rich in hits. Any-hit rate of the full collection: about 1.2%.
SMILES,RGS4-Gao reg,Avidin fluor,RGS8-Gao reg,RGS7-Gao reg,RGS16-Gao HTS,GSH bead fluor
COC(=O)c1ccc(N2CCN(C(C)=O)CC2)c(NC(=O)COc2ccccc2C)c1,101.7,11,103.9,101.3,104.8,23
CCOC(=O)c1ccc(S(=O)(=O)N2CCN(CC(=O)NC(=O)NC3CCCCC3)CC2)cc1,187.9*[activator],14,152.5*[activator],175.8*[activator],185.2*[activator],30
CCN1C(=O)S/C(=C/c2ccsc2)C1=O,98.8,52*,104.1,106.1,105.1,26
Cc1ccc(-c2nn(CC(=O)NCc3cc(-c4nn(C)c(=O)c5ccccc45)ccc3C)c(=O)c3ccccc23)cc1,+[activator],487*,209.2*[activator],+[activator],i,25
C=CCn1c(SCC(=O)NC2CCCCC2)nnc1C1CCCCC1,107.8,60*,101.6,117.6,102.4,12
O=C(CN1C(=O)c2ccccc2S1(=O)=O)NCCC1=CCCCC1,85.0,4,98.5,89.6,91.1,117*
Cc1ccc(CSc2nc3ccccc3c(=O)n2CCCC(=O)NCc2ccco2)cc1,98.5,33,100.0,99.0,95.3,11
S=C1COC(c2ccccc2)N1c1ccccc1 (stereo not drawn),88.6,5,100.7,92.0,91.6,142*
COc1ccc(CN2CCN(c3ccc(F)cc3)CC2)c(OC)c1OC,117.3,67*,102.3,138.5,108.3,8
CCOC(=O)c1cnn(-c2ncnc3sc4c(c23)CCC4)c1N,121.2,52*,102.2,116.2,125.0,23
CCc1nnc(NC(=O)CN2CCN(c3nc(-c4ccccc4)cs3)CC2)s1,103.1,47*,102.7,110.1,100.3,19
CC1(C(=O)O)Oc2cccnc2NC1=O (stereo not drawn),99.2,25,103.6,102.2,105.3,11
Cc1cc(C(=O)N2CCN(C(c3ccccc3)c3ccccc3)CC2)no1,120.1,52*,103.8,116.9,133.1,50
Cc1csc(NC(=O)c2ccco2)n1,97.8,5,97.8,100.7,104.8,17
Cc1nn(Cc2cccc(C(N)=O)c2)c(C)c1Br,98.5,6,101.0,u,106.4,x
OCC#CCSc1nnc(-c2ccncc2)o1,101.8,17,100.6,100.4,99.6,251*
COc1cc(/C=N/N(C)c2ccccc2)ccc1O,98.3,8,99.8,98.3,100.8,4
C=CCn1c(SCC(=O)c2ccc(O)c(O)c2)nnc1-c1ccccc1OC,56.9,4,68.2,54.9,52.9,247*
Cc1ccc(C(=O)OCC(=O)N2CCc3ccccc32)cc1,119.6,50*,105.3,115.0,119.9,10
CN1C[C@@H]2C(c3ccc(C(F)(F)F)cc3)C3(c4ccc(C#N)cc4)CC2(C3)[C@H]1c1ccccc1 (stereo partly drawn),98.5,9,102.2,u,94.9,x
Cc1noc(C)c1COC(=O)c1cccnc1Cl,93.9,12,96.5,u,98.2,12
Cc1ccc(NC(=O)CN2C(=O)N/C(=C/c3cccn3-c3ccc(C(=O)O)cc3)C2=O)cc1,25.8*,-5,28.2*,-12.7*,7.4,4
O=C1CC(c2ccccc2)=Nc2ccccc2N1,103.1,13,101.0,100.3,96.9,37
CC(C)(C)OC(=O)N1CCC(c2cc(-c3cccs3)n[nH]2)CC1,95.0,6,96.3,99.2,94.5,18
Cc1cc(C)c2c(=O)n(CC(=O)NC3CCCC3)sc2n1,93.1,3,81.0,u,41.3,x
SMILES,RGS4-Gao reg,Avidin fluor,RGS8-Gao reg,RGS7-Gao reg,RGS16-Gao HTS,GSH bead fluor
CCCCOC(=O)c1sc2nc(C)cc(C)c2c1N,106.8,7,101.5,u,104.2,x
CC1(C)Cc2c(sc3nnn(CC(=O)Nc4ccccc4)c(=O)c23)CO1,126.9,92*,94.5,u,91.9,x
COc1ccc2nc(SCC(=O)Nc3ccccc3C#N)[nH]c2c1,101.4,6,101.6,97.3,97.1,20
CCOC(=O)C1CCN(c2c(NCCC(C)C)c(=O)c2=O)CC1,92.2,4,96.7,u,95.4,x
CCc1ccccc1N1CC23C=CC(O2)C(C(=O)OCC(C)C)C3C1=O (stereo not drawn),93.7,56*,85.2,133.7,60.4,20
C=CCn1c(C(CCC(C)C)CC(C)(C)O)n[nH]c1=S (stereo not drawn),102.5,6,102.7,111.0,93.7,28
Cc1ccc(CSc2nnc(-c3ccncc3)n2N)cc1,89.0,4,96.3,u,93.5,x
Cc1nc2cc(NC(=O)N3CC4(C)CC3CC(C)(C)C4)ccc2n1C (stereo not drawn),99.2,48*,98.2,105.2,97.5,19
CCOC(=O)/C(=N/Nc1ccc(C)cc1)S(=O)(=O)c1ccc(Cl)cc1,105.2,15,101.0,102.3,109.2,13
Cn1cnnc1SCC(=O)Nc1cccc(S(=O)(=O)N2CCOCC2)c1,106.8,8,103.6,109.2,104.0,9
Cc1nn(Cc2cccc(C(=O)NCC(C)C)c2)c(C)c1Br,115.5,6,102.0,112.0,96.3,148*
CS(=O)(=O)N1CCC(C(=O)Nc2ccc(F)cc2F)CC1,103.7,79*,101.2,118.2,100.2,24
COC(=O)c1ccc(C2C(Oc3ccccc3)C(=O)N2CCc2ccc(F)cc2)cc1 (stereo not drawn),99.9,61*,99.6,112.3,99.5,17
Cc1ccc2nc3c(cc2c1)c(NC(=O)c1ccccn1)nn3CC(C)C,105.6,62*,106.3,111.5,111.3,25
O=C(CSc1nnc2scc(-c3ccccc3)n12)N1CCN(Cc2ccccc2)CC1,97.0,13,98.4,96.3,100.5,27
CCCOC(=O)c1ccc(NC(=O)c2ccoc2C)cc1,97.9,51*,97.8,105.8,100.3,27
Cc1cc(Nc2ccccc2C(=O)O)nc2nc3ccccc3c(=O)n12,102.1,26,97.4,111.5,103.2,46
C=CCn1c(COc2ccccc2)nnc1SCC(=O)Nc1ccc(S(N)(=O)=O)cc1,102.8,14,103.3,100.3,108.1,33
NS(=O)(=O)c1cc(C(=O)OCC(=O)c2ccccc2)c(Cl)cc1Cl,111.3,3,98.0,105.5,122.4,12
CCOC(=O)C(C)n1cnc2c(nnn2Cc2ccc(C)cc2)c1=O (stereo not drawn),102.7,49*,98.0,111.9,100.2,27
COc1ccccc1NC(=O)Cc1cccs1,98.7,13,99.4,99.0,100.7,25
O=C1SC(SC(=Nc2ccccc2)Nc2ccccc2)C(=O)N1c1ccccc1 (stereo not drawn),93.4,10,106.6,98.1,116.7,22
CCOC(=O)c1c(C)nc2sc(C(N)=O)c(N)c2c1-c1ccccc1,99.8,14,101.8,100.3,106.7,34
O=C(c1cccs1)N1CCN(CCCc2ccccc2)CC1,100.8,7,100.7,100.5,107.9,263*
COc1cc(CN2CCC(C(=O)N3CCN(c4ccccc4F)CC3)CC2)cc(OC)c1OC,99.6,8,100.0,98.6,102.1,35
CC(C)[C@H](NC(=O)c1ccccc1)C(=O)OCC(=O)NCCC1=CCCCC1,113.3,54*,111.3,128.6,140.1,8

# From PubChem BioAssay
